Measured values as given in PubChem BioAssay (Tox21).
Results filed as inconclusive are left out. Calls of active or inactive are those of the source. Calls follow the shape of the dose curve; as a rule, active = well fitted curve in the direction sought with a large enough effect in the repeat runs; inconclusive = weak or mixed curves; inactive = no such curve, though single readings can be large; an effect the other way counts as inactive or inconclusive.

What was measured:
[1] = Caspase-3/7 induction in HepG2 cells by small molecules, qHTS assay (AID 1346978); also: % is scaled to controls: 0 for no effect and ±100 for the full control effect; nearly all actives have a fitted effect of over 15% in size
Summary of the method: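 Wild-type HepG2 cells, 2,000/well, settled 5 hr at 37 C and 5% CO2, then compound-treated for 17 hr; caspase-3/7 activity read by luminescent Caspase-Glo 3/7 after 30 min at room temperature.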

[2] = Caspase-3/7 induction in CHO-K1 cells by small molecules, qHTS cell viability counter screen (AID 1346979); also: nearly all actives have a fitted effect of over 35% in size; also: potency is read from the fitted curve at half-maximal effect; as to activity change, negative = cytotoxicity: % is scaled to controls: 0 for no effect and ±100 for the full control effect
Summary of the method: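 Cytotoxicity counter screen: CellTiter-Fluor added to compound-treated wild-type CHO-K1 cells at 16 h (37C, 5% CO2), fluorescence measured 1 h later; same wells as caspase-3/7 measurement.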

[3] = Caspase-3/7 induction in CHO-K1 cells by small molecules, qHTS assay (AID 1346980); also: % is scaled to controls: 0 for no effect and ±100 for the full control effect; nearly all actives have a fitted effect of over 15% in size
Summary of the method: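 Wild-type CHO-K1 cells exposed to compounds for 17hr at 37 C, 5% CO2. Caspase-3/7 activity then measured by Caspase-Glo 3/7 luminescence after 30min at room temperature.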

[4] = biological target: Nuclear receptor subfamily 1 group I member 2 (Homo sapiens) (UniProt O75469); assay: Human pregnane X receptor (PXR) small molecule agonists, qHTS assay (AID 1346982); also: nearly all actives have a fitted effect of over 35% in size; also: potency is read from the fitted curve at half-maximal effect
Sequence of Nuclear receptor subfamily 1 group I member 2 (Homo sapiens) (O75469 whole entry, looked up): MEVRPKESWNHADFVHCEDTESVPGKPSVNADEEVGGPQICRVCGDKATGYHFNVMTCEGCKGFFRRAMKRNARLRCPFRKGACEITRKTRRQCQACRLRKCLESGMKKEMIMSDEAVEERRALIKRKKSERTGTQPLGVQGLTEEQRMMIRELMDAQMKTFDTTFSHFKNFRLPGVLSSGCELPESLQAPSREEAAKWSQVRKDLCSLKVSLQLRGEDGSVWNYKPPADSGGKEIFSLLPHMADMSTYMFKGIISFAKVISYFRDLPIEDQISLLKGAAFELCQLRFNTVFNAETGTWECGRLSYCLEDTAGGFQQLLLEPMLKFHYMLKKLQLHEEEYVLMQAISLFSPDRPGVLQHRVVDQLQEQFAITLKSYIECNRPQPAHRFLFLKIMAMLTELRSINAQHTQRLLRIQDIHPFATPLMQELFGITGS
Summary of the method: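 Luminescence (ONE-Glo, 30 min RT) after 24 hr compound exposure of PXR-Luc HepG2 cells; cells rested 5 hr post-plating in 5% charcoal-stripped FBS medium.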

[5] = biological target: Cytochrome P450 2C19 (Homo sapiens) (UniProt P33261); assay: Cytochrome P450 Family 2 Subfamily C Member 19 (CYP2C19) small molecule antagonists: luciferase reporter qHTS assay (AID 1671197); also: nearly all actives have a fitted effect of over 65% in size; also: potency is read from the fitted curve at half-maximal effect; as to activity change, negative = inhibition: series mostly up to about 120 µM; % is scaled to controls: 0 for no effect and ±100 for the full control effect
Sequence of Cytochrome P450 2C19 (Homo sapiens) (P33261 whole entry, looked up): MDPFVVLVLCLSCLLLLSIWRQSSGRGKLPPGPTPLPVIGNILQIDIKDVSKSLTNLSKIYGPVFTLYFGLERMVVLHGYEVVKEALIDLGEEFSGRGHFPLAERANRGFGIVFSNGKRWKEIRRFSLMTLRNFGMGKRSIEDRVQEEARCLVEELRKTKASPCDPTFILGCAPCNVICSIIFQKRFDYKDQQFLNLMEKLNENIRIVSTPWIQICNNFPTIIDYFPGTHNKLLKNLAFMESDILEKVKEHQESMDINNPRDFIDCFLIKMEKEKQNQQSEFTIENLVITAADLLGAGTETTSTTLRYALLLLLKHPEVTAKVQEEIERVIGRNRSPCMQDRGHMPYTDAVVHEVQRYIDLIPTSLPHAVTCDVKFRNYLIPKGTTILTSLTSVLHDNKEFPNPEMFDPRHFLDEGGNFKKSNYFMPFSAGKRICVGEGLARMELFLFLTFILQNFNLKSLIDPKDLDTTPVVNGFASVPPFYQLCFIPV
Summary of the method: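 Light output is proportional to CYP2C19 activity: proluciferin substrate is converted to luciferin, then detected by a luciferin detection reagent that also stops the 1 h, 37C NADPH-driven reaction. Ketoconazole serves as positive control.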

[6] = biological target: Cytochrome P450 2C9 (Homo sapiens) (UniProt P11712); assay: Cytochrome P450 Family 2 Subfamily C Member 9 (CYP2C9) small molecule antagonists: luciferase reporter qHTS assay (AID 1671198); also: nearly all actives have a fitted effect of over 50% in size; also: potency is read from the fitted curve at half-maximal effect; as to activity change, negative = inhibition: series mostly up to about 120 µM; % is scaled to controls: 0 for no effect and ±100 for the full control effect
Sequence of Cytochrome P450 2C9 (Homo sapiens) (P11712 whole entry, looked up): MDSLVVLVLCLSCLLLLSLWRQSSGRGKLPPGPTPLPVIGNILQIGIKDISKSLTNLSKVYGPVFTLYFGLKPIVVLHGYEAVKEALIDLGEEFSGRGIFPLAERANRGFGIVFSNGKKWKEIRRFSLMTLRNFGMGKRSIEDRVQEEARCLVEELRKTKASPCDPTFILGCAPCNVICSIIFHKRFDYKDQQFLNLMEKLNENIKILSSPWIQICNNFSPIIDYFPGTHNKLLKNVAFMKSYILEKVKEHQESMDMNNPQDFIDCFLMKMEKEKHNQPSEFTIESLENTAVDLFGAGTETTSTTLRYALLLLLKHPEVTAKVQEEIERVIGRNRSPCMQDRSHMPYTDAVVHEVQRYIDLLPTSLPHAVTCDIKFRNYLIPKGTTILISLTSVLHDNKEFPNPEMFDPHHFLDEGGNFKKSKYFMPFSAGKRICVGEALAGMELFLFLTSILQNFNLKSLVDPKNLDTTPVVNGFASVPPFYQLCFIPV
Summary of the method: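 P450-Glo proluciferin substrate with CYP2C9 enzyme; 10 min RT preincubation, then NADPH regeneration 1 h at 37C; luciferin detection reagent 20 min RT, luminescence in relative luminescence units.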

[7] = biological target: Cytochrome P450 1A2 (Homo sapiens) (UniProt P05177); assay: Cytochrome P450 Family 1 Subfamily A Member 2 (CYP1A2) small molecule antagonists: luciferase reporter qHTS assay (AID 1671199); also: nearly all actives have a fitted effect of over 50% in size; also: potency is read from the fitted curve at half-maximal effect
Sequence of Cytochrome P450 1A2 (Homo sapiens) (P05177 whole entry, looked up): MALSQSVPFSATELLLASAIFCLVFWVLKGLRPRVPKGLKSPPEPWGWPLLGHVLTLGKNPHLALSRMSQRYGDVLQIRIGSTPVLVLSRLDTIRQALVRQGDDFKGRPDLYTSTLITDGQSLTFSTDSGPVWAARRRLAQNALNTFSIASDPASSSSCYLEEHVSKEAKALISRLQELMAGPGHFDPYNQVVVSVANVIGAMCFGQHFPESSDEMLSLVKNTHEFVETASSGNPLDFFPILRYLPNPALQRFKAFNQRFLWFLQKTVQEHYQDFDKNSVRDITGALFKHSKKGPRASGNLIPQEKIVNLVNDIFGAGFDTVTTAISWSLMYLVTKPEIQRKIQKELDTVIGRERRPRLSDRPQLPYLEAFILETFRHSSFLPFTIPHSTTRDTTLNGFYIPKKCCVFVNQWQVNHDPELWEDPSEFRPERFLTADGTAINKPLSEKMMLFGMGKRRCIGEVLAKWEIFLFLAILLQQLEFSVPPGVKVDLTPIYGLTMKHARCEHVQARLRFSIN
Summary of the method: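 Signal from luciferin formed by CYP1A2 from a proluciferin substrate is read as luminescence, expressed in relative luminescence units. Compounds sit with enzyme 10 min, NADPH-driven reaction runs 1 h, all at room temperature.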

[8] = biological target: Voltage-gated inwardly rectifying potassium channel KCNH2 (Homo sapiens) (UniProt Q12809); assay: Human Ether-a-go-go-Related Gene (hERG) channel small molecule antagonists: fluorescence cell-based qHTS assay (AID 1671200); also: series mostly up to about 77 µM; % is scaled to controls: 0 for no effect and ±100 for the full control effect; nearly all actives have a fitted effect of over 50% in size
Sequence of Voltage-gated inwardly rectifying potassium channel KCNH2 (Homo sapiens) (Q12809 whole entry, looked up): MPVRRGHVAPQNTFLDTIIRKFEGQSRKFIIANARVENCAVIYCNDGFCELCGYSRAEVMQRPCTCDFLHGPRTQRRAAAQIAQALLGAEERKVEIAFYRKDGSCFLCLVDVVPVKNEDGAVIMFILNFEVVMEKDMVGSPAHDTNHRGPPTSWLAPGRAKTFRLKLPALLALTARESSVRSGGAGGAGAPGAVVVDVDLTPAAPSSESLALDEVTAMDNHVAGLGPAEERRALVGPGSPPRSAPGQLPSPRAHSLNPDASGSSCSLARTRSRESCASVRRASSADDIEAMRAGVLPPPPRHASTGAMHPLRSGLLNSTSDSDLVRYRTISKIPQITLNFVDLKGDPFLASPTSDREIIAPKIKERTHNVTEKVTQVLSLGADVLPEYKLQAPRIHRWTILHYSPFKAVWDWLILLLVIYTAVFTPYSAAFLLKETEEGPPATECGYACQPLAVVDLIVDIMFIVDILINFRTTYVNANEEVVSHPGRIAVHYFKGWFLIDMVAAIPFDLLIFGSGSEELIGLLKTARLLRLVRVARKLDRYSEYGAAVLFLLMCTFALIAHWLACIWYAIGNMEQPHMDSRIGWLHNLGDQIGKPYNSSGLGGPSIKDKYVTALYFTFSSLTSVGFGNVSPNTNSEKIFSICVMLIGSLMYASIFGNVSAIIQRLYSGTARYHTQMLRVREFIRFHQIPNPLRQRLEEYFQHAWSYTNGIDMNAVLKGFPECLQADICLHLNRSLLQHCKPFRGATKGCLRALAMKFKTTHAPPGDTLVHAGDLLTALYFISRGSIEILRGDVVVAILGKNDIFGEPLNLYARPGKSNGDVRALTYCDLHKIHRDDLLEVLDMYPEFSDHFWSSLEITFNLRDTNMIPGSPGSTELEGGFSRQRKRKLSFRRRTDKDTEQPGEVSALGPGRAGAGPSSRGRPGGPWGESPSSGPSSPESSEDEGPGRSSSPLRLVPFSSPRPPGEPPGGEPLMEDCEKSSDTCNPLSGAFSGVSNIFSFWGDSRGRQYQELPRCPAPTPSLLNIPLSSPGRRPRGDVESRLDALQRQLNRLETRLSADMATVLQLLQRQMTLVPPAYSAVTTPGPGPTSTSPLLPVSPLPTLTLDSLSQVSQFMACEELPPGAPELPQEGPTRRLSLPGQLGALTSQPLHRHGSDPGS
Summary of the method: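 Thallium flux as potassium surrogate: FluxOR II dye loaded 1 h at room temperature into hERG-expressing U2OS cells, then stimulus buffer added after 10 min. Kinetic 480 nm excitation/540 nm emission read, 2 min.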

[9] = biological target: Cytochrome P450 3A4 (Homo sapiens) (UniProt P08684); assay: Cytochrome P450 Family 3 Subfamily A Member 4 (CYP3A4) small molecule antagonists: luciferase reporter qHTS assay (AID 1671201); also: nearly all actives have a fitted effect of over 50% in size; also: potency is read from the fitted curve at half-maximal effect; as to activity change, negative = inhibition: series mostly up to about 120 µM; % is scaled to controls: 0 for no effect and ±100 for the full control effect
Sequence of Cytochrome P450 3A4 (Homo sapiens) (P08684 whole entry, looked up): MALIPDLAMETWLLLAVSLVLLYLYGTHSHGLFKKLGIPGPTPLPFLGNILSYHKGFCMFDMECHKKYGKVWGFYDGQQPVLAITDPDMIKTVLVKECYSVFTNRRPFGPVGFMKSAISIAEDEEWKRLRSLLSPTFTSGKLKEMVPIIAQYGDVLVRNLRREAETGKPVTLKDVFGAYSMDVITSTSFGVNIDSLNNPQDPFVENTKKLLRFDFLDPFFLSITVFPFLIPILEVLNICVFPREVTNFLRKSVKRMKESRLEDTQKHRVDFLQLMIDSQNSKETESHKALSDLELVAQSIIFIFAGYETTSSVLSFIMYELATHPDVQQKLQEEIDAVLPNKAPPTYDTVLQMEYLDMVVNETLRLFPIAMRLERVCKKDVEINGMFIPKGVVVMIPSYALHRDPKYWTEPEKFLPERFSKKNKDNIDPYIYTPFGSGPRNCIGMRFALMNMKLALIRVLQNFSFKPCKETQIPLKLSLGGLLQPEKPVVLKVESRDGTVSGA
Summary of the method: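 Recombinant human CYP3A4 converts a proluciferin substrate to luciferin over 1 h at room temperature after NADPH regeneration solution is added (compound preincubated 10 min); detection reagent stops reaction, luminescence read 20 min later as relative units.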

[10] = biological target: Cytochrome P450 2D6 (Homo sapiens) (UniProt P10635); assay: Cytochrome P450 Family 2 Subfamily D Member 6 (CYP2D6) small molecule antagonists: luciferase reporter qHTS assay (AID 1671196); also: nearly all actives have a fitted effect of over 50% in size; also: potency is read from the fitted curve at half-maximal effect
Sequence of Cytochrome P450 2D6 (Homo sapiens) (P10635 whole entry, looked up): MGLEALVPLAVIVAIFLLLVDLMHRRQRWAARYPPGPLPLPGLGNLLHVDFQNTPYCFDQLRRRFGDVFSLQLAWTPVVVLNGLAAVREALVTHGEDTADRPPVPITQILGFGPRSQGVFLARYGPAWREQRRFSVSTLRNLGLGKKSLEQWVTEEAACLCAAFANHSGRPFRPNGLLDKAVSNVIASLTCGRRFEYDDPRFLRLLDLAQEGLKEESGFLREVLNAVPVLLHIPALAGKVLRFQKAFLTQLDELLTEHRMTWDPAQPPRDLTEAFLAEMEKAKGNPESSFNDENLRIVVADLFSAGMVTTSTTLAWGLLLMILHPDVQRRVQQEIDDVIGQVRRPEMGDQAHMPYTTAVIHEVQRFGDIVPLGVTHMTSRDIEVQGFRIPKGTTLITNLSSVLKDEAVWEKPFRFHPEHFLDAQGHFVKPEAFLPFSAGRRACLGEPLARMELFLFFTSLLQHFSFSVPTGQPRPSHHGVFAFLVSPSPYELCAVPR
Summary of the method: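 Inhibition of CYP2D6 was gauged by loss of luminescence, since light produced tracks the luciferin generated from a proluciferin substrate. A 10 min room-temperature preincubation preceded 1 h NADPH-supported turnover.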

[11] = Caspase-3/7 induction in HepG2 cells by small molecules, qHTS cell viability counter screen (AID 1346981); also: series mostly up to about 92 µM; % is scaled to controls: 0 for no effect and ±100 for the full control effect; nearly all actives have a fitted effect of over 30% in size
Summary of the method: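 Counter screen for cytotoxicity: HepG2 exposed 16 hr to compounds, then CellTiter-Fluor viability signal (fluorescence, 1 hr reagent incubation).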

[12] = biological target: Nuclear receptor subfamily 1 group I member 2 (Rattus norvegicus) (UniProt Q9R1A7); assay: Rat pregnane X receptor (rPXR) activation by small molecules, qHTS assay (AID 1346983); conditions: rPXR luciferase reporter cells, One-Glo luminescence, 24 h; max activation: stronger effect = higher value; also: % is scaled to controls: 0 for no effect and ±100 for the full control effect; nearly all actives have a fitted effect of over 20% in size
Sequence of Nuclear receptor subfamily 1 group I member 2 (Rattus norvegicus) (Q9R1A7 whole entry, looked up): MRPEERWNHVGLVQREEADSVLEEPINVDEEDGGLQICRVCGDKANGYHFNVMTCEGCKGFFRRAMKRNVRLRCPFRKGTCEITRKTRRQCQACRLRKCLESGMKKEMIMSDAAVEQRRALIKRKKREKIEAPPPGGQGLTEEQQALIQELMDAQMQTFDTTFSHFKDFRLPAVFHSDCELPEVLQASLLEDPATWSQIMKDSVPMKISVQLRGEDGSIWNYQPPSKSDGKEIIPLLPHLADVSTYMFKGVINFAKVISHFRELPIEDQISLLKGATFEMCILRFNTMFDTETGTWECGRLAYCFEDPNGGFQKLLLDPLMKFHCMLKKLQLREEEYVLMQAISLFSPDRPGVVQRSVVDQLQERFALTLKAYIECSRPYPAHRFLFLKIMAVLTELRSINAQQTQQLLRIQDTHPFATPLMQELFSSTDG
Summary of the method: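 Cell-based rPXR activation assay: rPXR cells, 2,000 per well, rested 5hr at 37 C, then exposed to compounds in DMSO for 24 hr at 37 C. Luciferase activity read by One-Glo luminescence after 30 min at room temperature.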

[13] = biological target: Nuclear receptor subfamily 1 group I member 2 (Homo sapiens) (UniProt O75469); assay: CYP3A4 induction through human pregnane X receptor (PXR) by small molecules, qHTS assay (AID 1346984); also: nearly all actives have a fitted effect of over 40% in size; also: potency is read from the fitted curve at half-maximal effect
Summary of the method: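 DPX-2 reporter cells; 24h cpd, 37C; Luciferin-IPA 3uM final x3h; One-Glo 30 min RT; lumi read.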

[14] = biological target: Nuclear receptor subfamily 1 group I member 2 (Homo sapiens) (UniProt O75469); assay: Human pregnane X receptor (PXR) activation by small molecules, qHTS assay (AID 1346985); also: potency is read from the fitted curve at half-maximal effect; nearly all actives have a fitted effect of over 40% in size
Summary of the method: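 DPX-2 cells (HepG2 co-transfected with a PXR response element and a CYP3A4-promoter luciferase construct) were seeded at 2,000 per well, rested 5 hr at 37C, then exposed to DMSO-dissolved compounds for 24 hr. Activation was read as luciferase luminescence.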

O=C(Cl)c1ccc([N+](=O)[O-])cc1
active: Potency [4] 5.35 µM | Potency [7] 55.4 µM
inactive: outcome [1] | Potency [2] | Potency [3] | Potency [5] | Potency [6] | Potency [8] | Potency [9]

CCCCCCc1ccc(N)cc1
inactive: outcome [1] | Potency [2] | Potency [3] | Potency [8]
active: Potency [4] 30.6 µM | Potency [5] 3.56 µM | Potency [6] 17.8 µM | Potency [7] 28.3 µM | Potency [9] 35.6 µM

COCCCCCCCCOCCC[Si](C)(O[Si](C)(C)C)O[Si](C)(C)C
active: Potency [2] 13.7 µM | Potency [5] 56.4 µM | Potency [6] 35.6 µM | Potency [9] 3.56 µM
inactive: outcome [1] | Potency [3] | Potency [10]

O=C(NS(=O)(=O)/C=C/c1cccs1)c1ccc(F)cc1Br
active: Potency [4] 30.6 µM | Potency [6] 7.1 µM
inactive: outcome [1] | Potency [2] | Potency [3] | Potency [10] | Potency [7] | Potency [8] | Potency [9]

COC(Cc1ccccc1)OC
inactive: outcome [1] | Potency [2] | Potency [11] | Potency [4] | Potency [10] | Potency [5] | Potency [7] | Potency [8] | Potency [9]

O=[N+]([O-])c1cc[n+]([O-])cc1
active: Potency [2] 38.6 µM | Potency [10] 35.6 µM | Potency [5] 35.6 µM | Potency [6] 39.9 µM | Potency [7] 31.7 µM | Potency [9] 63.3 µM
inactive: outcome [1] | Potency [3]

CCCC(=O)OCC
inactive: outcome [1] | Potency [2] | Potency [11] | Potency [4] | Potency [10] | Potency [5] | Potency [7] | Potency [8] | Potency [9]
active: Potency [6] 12.6 µM

O=C(CCN1CCN2CCCC2C1)N1c2ccccc2Sc2ccc(Cl)cc21 (configuration not stated)
active: Potency [13] 12.6 µM | Potency [14] 12.6 µM | Potency [10] 6.74 µM
inactive: caspase activation [1] 1.09% [at 19 µM] | activity change, negative = cytotoxicity [2] -16.9% [at 19 µM] | caspase-3/7 activation [3] 0.894% [at 19 µM] | max activation [12] 3.92% | activity change, negative = inhibition [5] -4.46% [at 23.6 µM] | activity change, negative = inhibition [6] 11.9% [at 23.6 µM] | activity change, negative = inhibition [7] -23.8% [at 23.6 µM]

OCC1CC2CC1C1CCC(CO)C21 (configuration not stated)
inactive: outcome [1] | Potency [2] | Potency [11] | Potency [4] | Potency [10] | Potency [8] | Potency [9]

O=S1(=O)c2cccc3cccc(c23)N1CCCN1CCN(c2ccc(F)cc2)CC1
inactive: outcome [1] | Potency [2] | Potency [11] | Potency [13] | Potency [6]
active: Potency [4] 4.73 µM | Potency [14] 15.8 µM | Potency [10] 1.55 µM | Potency [5] 24.5 µM | Potency [7] 15.5 µM

C1CCC2OC2C1 (configuration not stated)
inactive: outcome [1] | Potency [2] | Potency [11] | Potency [4] | Potency [10] | Potency [5] | Potency [6] | Potency [8] | Potency [9]
